HT1080NT lethal = kills 2HG-producing HT-1080-NT fibrosarcoma cells; HT-1080-NT fibrosarcoma viability, CellTiter-Glo ATP luminescence, 48 h; Potency, µM (titrated, usually from 46.1 µM), for inactives: at the highest dose activity, negative = less viability, most hits filed as cytotoxic; 360,000 compounds, 1.6% hits;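 also: NT is the 2HG producing partner of a matched IDH1 knockdown line; 0% = DMSO-treated cells and -100% = media-only wells without cells; nearly all actives have a fitted effect of over 55% in size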
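750 cells/well, RPMI + 5% FBS; 2 h settle, compound pin-transfer, 48 h at 37 degrees C. CellTiter-Glo 10 min RT, luminescence. Normalized to DMSO and media-only wells.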
MCF10A rereplic = inducers of DNA re-replication in MCF 10A breast cells; 350,000 compounds, 2.9% hits; AID 624296; MCF 10A DNA re-replication, Hoechst nuclear intensity, 48 h; Potency, µM (titrated, usually from 46.1 µM), for inactives: at the top dose activity, positive = re-replication, usual class: activators; also: % of control where 0% means no effect; nearly all actives have a fitted effect of over 50% in size
SW480 rereplic = induces DNA re-replication in SW480 colon adenocarcinoma cells | SW480 DNA re-replication, Hoechst DNA content imaging, 48 h | Potency, µM (series often up to 46.1 µM), for the others: at the top dose re-replication activation, most hits filed as activators | 340,000 compounds, 1.8% hits | AID 624297; also: % of control where 0% means no effect; nearly all actives have a fitted effect of over 55% in size
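Image-based DNA-content assay: after two days of treatment, nuclei were labelled with the DNA dye Hoechst and imaged, and hits were compounds raising the count of nuclei showing high fluorescence intensity.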
KB-V1 MDR tox = KB-V1 MDR subline cytotoxicity. 400,000 compounds, 3.4% hits. KB-V1 MDR cells viability, CellTiter-Glo, 72 h. Potency, µM (top dose mostly 46.1 µM), hits mostly cytotoxic; also: % is scaled to controls: 0 for no effect and ±100 for the full control effect; nearly all actives have a fitted effect of over 60% in size
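In this primary screen, KB-V1 cells overexpressing P-gp are incubated with library compounds (lowest to highest concentration) for 72 h at 37 degrees C before a luminescent ATP viability read.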
HT1080 IDH1KD tx = HT-1080 IDH1 knockdown cell toxicity (counter line); Potency, µM (highest dose often 46.1 µM), for inactives: at the top dose activity, negative = toxicity, usual class: cytotoxic; HT-1080 IDH1 knockdown viability, ATP luminescence, 48 h; 360,000 compounds, 2% hits;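 also: 0% = DMSO wells and -100% = cell-free medium wells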
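Knockdown cells (IDH1KD HT-1080) received compounds 2 h after plating at 750 cells/well and were kept 48 h at 37 °C in 5% FBS RPMI. A CellTiter-Glo luminescence read gave % activity for curve fitting.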
KB-3-1 cytotox = KB-3-1 parental cell cytotoxicity; KB-3-1 viability, CellTiter-Glo ATP luminescence, 72 h; Potency, µM (titrated, usually from 46.1 µM), usual class: cytotoxic; 400,000 compounds, 1.4% hits; AID 1347075; also: % is scaled to controls: 0 for no effect and ±100 for the full control effect; nearly all actives have a fitted effect of over 60% in size
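Viability of parental KB-3-1 cells, measured by CellTiter-Glo luminescence, followed a 72 h incubation at 37 °C with pinned compounds in phenol-red-free DMEM containing 10% FBS.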
Starred values were filed as active, the others as inactive; ! = repeats disagree; [ ] = dose if it differs, or a comment. Sampled rows, rich in hits. Any-hit rate of the full collection: about 7.9%. Calls follow the shape of the dose curve; as a rule, active = well fitted curve in the direction sought with a large enough effect; inconclusive = small, poorly fitted or top-dose-only effect, or another doubt; inactive = no such curve, though single readings can be large; an effect the other way counts as inactive or inconclusive. Potency is read from the fitted curve at half-maximal effect.

CCCN1CCc2cc(O)cc3c2[C@H]1Cc1ccc(O)c(O)c1-3 was read as HT1080NT lethal 8.2µM*, MCF10A rereplic 71%, SW480 rereplic inconclusive, KB-V1 MDR tox inactive, HT1080 IDH1KD tx 23µM* and KB-3-1 cytotox inactive.
`CC(=O)OCC(=O)C1CCC2C3CC=C4CC(O)CCC4(C)C3CCC12C` (stereo unspecified) gave HT1080NT lethal -28%, MCF10A rereplic 4%, SW480 rereplic -3%, KB-V1 MDR tox 15µM*, HT1080 IDH1KD tx -1% and KB-3-1 cytotox inactive.
Cn1sc(Cl)cc1=O was read as MCF10A rereplic 11% and SW480 rereplic -7%.
For CCOC(=O)[C@]12Cc3cc(Cl)ccc3[C@H]1N(Cc1ccccc1)C(=O)c1cc(OC)ccc12 the results were HT1080NT lethal 15µM*, KB-V1 MDR tox 7.3µM*, HT1080 IDH1KD tx 13µM* and KB-3-1 cytotox 2.6µM*.
`Cc1cc(C)cc(N2C(=O)NC(=O)/C(=C\C=C\c3ccco3)C2=O)c1` gave HT1080NT lethal inconclusive, MCF10A rereplic 13µM*, SW480 rereplic inconclusive, KB-V1 MDR tox 23µM*, HT1080 IDH1KD tx inconclusive and KB-3-1 cytotox inconclusive.
COc1ccc(CCNC(=O)c2c(N)n(CCN3CCOCC3)c3nc4ccccc4nc23)cc1 was read as HT1080NT lethal -1%, MCF10A rereplic inconclusive, SW480 rereplic 16µM*, KB-V1 MDR tox inconclusive, HT1080 IDH1KD tx 5% and KB-3-1 cytotox inconclusive.
Cc1cccc(CN2CCN(Cc3ccc(Cl)cc3)CC2)c1 was read as HT1080NT lethal -15%, MCF10A rereplic 7.3µM*, SW480 rereplic inconclusive, KB-V1 MDR tox inconclusive, HT1080 IDH1KD tx -28% and KB-3-1 cytotox inactive.
For CCCCn1c(O)c(C(CC)=NCc2ccc(F)cc2)c(=O)[nH]c1=O the results were HT1080NT lethal 1%, MCF10A rereplic 15%, SW480 rereplic -4%, KB-V1 MDR tox 10µM*, HT1080 IDH1KD tx -10% and KB-3-1 cytotox inconclusive.
Screening NC(=O)C1(N2CCCCC2)CCN(CC(=O)Nc2ccc(Oc3ccccc3)cc2)CC1 returned HT1080NT lethal -26%, MCF10A rereplic 3%, SW480 rereplic 7%, KB-V1 MDR tox 13µM*, HT1080 IDH1KD tx inconclusive and KB-3-1 cytotox inconclusive.
Screening C[C@H](CO)N1C[C@H](C)[C@H](CN(C)S(=O)(=O)c2ccccc2)Oc2ccc(NC(=O)NC3CCCCC3)cc2CC1=O returned HT1080NT lethal -6%, MCF10A rereplic inconclusive, SW480 rereplic 18%, KB-V1 MDR tox inactive, HT1080 IDH1KD tx -15% and KB-3-1 cytotox inactive.
`Oc1cc(Cl)c(Cl)c(Cl)c1Cl` gave MCF10A rereplic 15µM*, SW480 rereplic -3%, KB-V1 MDR tox inactive and KB-3-1 cytotox inactive.
CCOC(=O)[C@]12Cc3cc(C)ccc3[C@H]1N(C)C(=O)c1ccccc12 was read as HT1080NT lethal 0%, KB-V1 MDR tox inactive, HT1080 IDH1KD tx -16% and KB-3-1 cytotox inactive.
For COC(=O)C(c1ccccc1)C1CCCCN1 (stereo unspecified) the results were MCF10A rereplic 6% and SW480 rereplic -2%.
`Cc1nn(Cc2ccccc2Cl)c(C)c1C(=O)Nc1nnc(C2CC2)s1` gave HT1080NT lethal inconclusive, MCF10A rereplic 37%, SW480 rereplic inconclusive, KB-V1 MDR tox inactive, HT1080 IDH1KD tx 2.5µM* and KB-3-1 cytotox inactive.
`Cc1ccccc1C(O)(Cc1ccccc1)C1CN2CCC1CC2` (stereo unspecified) gave HT1080NT lethal inconclusive, MCF10A rereplic 4%, SW480 rereplic -8%[9.22 µM], KB-V1 MDR tox inconclusive, HT1080 IDH1KD tx inconclusive and KB-3-1 cytotox 10µM*.
`CC(C)CCCn1c(O)c(/C=C2/C=CC=N2)c(=O)[nH]c1=O` gave HT1080NT lethal 18µM*, MCF10A rereplic 18µM*, SW480 rereplic 13µM*, KB-V1 MDR tox inconclusive, HT1080 IDH1KD tx 16µM* and KB-3-1 cytotox 16µM*.
`COc1cc2nc(N3CCN(C(=O)[C@H]4COc5ccccc5O4)CC3)nc(N)c2cc1OC` gave HT1080NT lethal -13%, MCF10A rereplic 6%, SW480 rereplic -5%, KB-V1 MDR tox inactive, HT1080 IDH1KD tx -11% and KB-3-1 cytotox inactive.
For O=C1/C(=C/c2ccccc2)C[C@@]2(O)[C@H]3Cc4ccc(O)c5c4[C@@]2(CCN3CC2CC2)C1O5 (stereo partly specified) the results were HT1080NT lethal 1.6µM*, MCF10A rereplic 4.6µM*, SW480 rereplic inconclusive, KB-V1 MDR tox 7.3µM*, HT1080 IDH1KD tx 3.7µM* and KB-3-1 cytotox inconclusive.
`CCCCn1c(O)c(C(C)=NCc2ccc(F)cc2)c(=O)[nH]c1=O` gave HT1080NT lethal -1%, MCF10A rereplic 0%, SW480 rereplic -2%, KB-V1 MDR tox inactive, HT1080 IDH1KD tx -11% and KB-3-1 cytotox inactive.
`CCCCn1c(O)c(C=NCCCn2ccnc2)c(=O)[nH]c1=O` gave HT1080NT lethal -6%, MCF10A rereplic -5%, SW480 rereplic -4%, KB-V1 MDR tox inactive, HT1080 IDH1KD tx 0% and KB-3-1 cytotox inactive.
Screening O=C(CCn1nc(-c2ccc(Cl)cc2)ccc1=O)N1CCC2(CC1)OCCO2 returned HT1080NT lethal -2%, MCF10A rereplic -2%, SW480 rereplic -7%, KB-V1 MDR tox inactive, HT1080 IDH1KD tx 0% and KB-3-1 cytotox inactive.
`CCC(C)C1O[C@]2(C=CC1C)CC1CC(C/C=C(\C)[C@H](OC3CC(OC)C(O[C@H]4CC(OC)[C@@H](O)C(C)O4)C(C)O3)[C@@H](C)/C=C/C=C3\COC4C(O)C(C)=C[C@H](C(=O)O1)[C@@]34O)O2` (stereo partly specified) gave MCF10A rereplic inconclusive and SW480 rereplic 6%.
For CC1=CC(O)C(O)C2(C)C1CC1OC(=O)CC3C(C)C(O)C(=O)C2C13CO (stereo unspecified) the results were HT1080NT lethal -2%, MCF10A rereplic 0%, SW480 rereplic inconclusive, KB-V1 MDR tox inactive, HT1080 IDH1KD tx -9% and KB-3-1 cytotox 18µM*.
COc1ccc2[nH]c(C)c(CCNCc3cc(OC)c(OC)c(OC)c3)c2c1 was read as HT1080NT lethal -6%, MCF10A rereplic 12%, SW480 rereplic -11%, KB-V1 MDR tox inconclusive, HT1080 IDH1KD tx -17% and KB-3-1 cytotox inactive.
For CCNC(=O)C1OC(n2cnc3c(N)ncnc32)C(O)C1O (stereo unspecified) the results were HT1080NT lethal inconclusive, MCF10A rereplic -3%, SW480 rereplic 0%, KB-V1 MDR tox inactive, HT1080 IDH1KD tx inconclusive and KB-3-1 cytotox inactive.
`O=C1CC(c2ccc(C(F)(F)F)cc2)c2c(c3ccccc3oc2=O)O1` (stereo unspecified) gave KB-V1 MDR tox inactive and KB-3-1 cytotox inactive.
Cc1cccc(-n2c(/C=C/c3c(C)[nH]c4ccccc34)nc3ccccc3c2=O)c1 was read as KB-V1 MDR tox inactive and KB-3-1 cytotox inactive.
`Cc1cccc(N2CCc3c2nc2ccccc2c3N)c1` gave HT1080NT lethal 0%, MCF10A rereplic 15µM*, SW480 rereplic 24%, KB-V1 MDR tox inconclusive, HT1080 IDH1KD tx -1% and KB-3-1 cytotox inconclusive.
